This is part of a sample that, as a whole, favours compounds with a hit. Of some 79,000 tested, about 15% had one in any assay. Active and inactive are the calls of the source. Rule as the data show it: active = growth inhibition above about 70%; inactive = the rest.
Tests used:
[1] = NCI Yeast Anticancer Drug Screen. Data for the rad50 strain (AID 155);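 also: 0% = growth of vehicle-only cultures of the same strain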; settings: S. cerevisiae rad50 strain growth inhibition; at 50.0 µM; stronger effect = higher value
Method in brief: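 Readout: growth inhibition relative to vehicle-treated cultures. Compound exposure was carried out in a genetically defined yeast strain deficient in DNA damage repair.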

[2] = NCI Yeast Anticancer Drug Screen. Data for the mec2-1 strain (AID 157); settings: S. cerevisiae mec2-1 strain, at 50.0 µM, stronger effect = higher value
Method in brief: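 Readout is yeast growth inhibition, normalised to vehicle-treated controls, in the mec2-1 strain exposed to compound.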

[3] = NCI Yeast Anticancer Drug Screen. Data for the sgs1 mgt1 strain (AID 161);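 also: 0% = growth of cultures given vehicle only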; settings: S. cerevisiae sgs1 mgt1 strain, at 50.0 µM, stronger effect = higher value
Method in brief: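 Percent growth inhibition was derived by comparing compound-exposed mutant yeast with vehicle-exposed cultures. The strain carries alterations in DNA damage repair.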

[4] = NCI Yeast Anticancer Drug Screen. Data for the cln2 rad14 strain (AID 165);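 also: 0% = growth equal to vehicle treated cultures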; settings: S. cerevisiae cln2 rad14 strain, at 50.0 µM, stronger effect = higher value
Method in brief: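 Relative to vehicle controls, growth inhibition of compound-treated cln2 rad14 yeast was recorded.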

[5] = NCI Yeast Anticancer Drug Screen. Data for the bub3 strain (AID 167); settings: S. cerevisiae bub3 mutant strain, at 50.0 µM, stronger effect = higher value
Method in brief: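 Readout: yeast growth inhibition, expressed relative to vehicle-only wells. The test organism is a mutant strain from a panel with lesions in DNA repair or checkpoint genes.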

[6] = NCI Yeast Anticancer Drug Screen. Data for the mlh1 rad18 strain (AID 175); settings: S. cerevisiae mlh1 rad18 strain growth inhibition; at 50.0 µM; stronger effect = higher value
Method in brief: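 Test agents were incubated with a yeast strain of defined genotype (DNA damage repair defect). Inhibition of growth was derived by comparison with vehicle-exposed cultures.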

Measured: growth inhibition

COc1cc(OC)c(SC)cc1CC(C)N (stereo unspecified)
inactive: [1] -19.2% | [2] -0.95% | [3] -3.2% | [4] -16.1% | [5] 21.3% | [6] -3.05%

O=[As]c1ccc(C(=O)Cl)cc1 (stereo unspecified)
inactive: [1] -2.3% | [2] -16.4% | [3] -20.1% | [4] 2.15% | [5] -25.3% | [6] 0.45%

CNc1ccccc1C(=O)O
inactive: [1] -19.8% | [2] -7.3% | [3] 10.5% | [4] -9.75% | [5] -12.2% | [6] 3.15%

[C-]#[O+].[C-]#[O+].[C-]#[O+].[W].c1ccc([PH+](CC[PH+](c2ccccc2)c2ccccc2)CC[PH+](c2ccccc2)c2ccccc2)cc1
inactive: [1] 0.6% | [2] -18.7% | [3] -1.8% | [4] 3.45% | [5] 3.85% | [6] 2.6%

C1CCNCC1.COc1ccccc1C(=O)[CH-]C(=O)C(F)(F)F.COc1ccccc1C(=O)[CH-]C(=O)C(F)(F)F.COc1ccccc1C(=O)[CH-]C(=O)C(F)(F)F.COc1ccccc1C(=O)[CH-]C(=O)C(F)(F)F.[Eu+3]
inactive: [1] 56.3% | [2] 48.5% | [3] 48.9% | [4] 34.1% | [5] 29.8% | [6] 64.5%

O[As](O)O.S=C(S)c1ccccc1S
inactive: [1] 7.55% | [2] -13% | [3] 18.7% | [4] 28% | [5] 1.75% | [6] 24.9%

CN(C)P1(=O)NCC(C(C)(C)C)CO1 (stereo unspecified)
inactive: [1] 26.4% | [2] -21.1% | [3] -5.3% | [4] 21.6% | [5] -0.1% | [6] -16.8%

CCOP(=O)(Cc1ccc(Cl)cc1)OCC
inactive: [1] 33.8% | [2] 7.9% | [3] 17.6% | [4] 21.4% | [5] 15.2% | [6] 8.05%

COc1cc(C2c3cc4c(cc3OC(C)(O)C2C)OCO4)cc(OC)c1OC (stereo unspecified)
inactive: [1] 8.8% | [2] -1.15% | [3] 9.85% | [4] -25.4% | [5] -16.9% | [6] 15.2%

C=C[CH2][Sn]([CH2]C=C)([CH2]CCC)[CH2]CCC
active: [1] 99.4% | [2] 99.5% | [3] 99.6% | [4] 99.2% | [5] 99.5% | [6] 99.4%

CCCCN1CCC2(C)c3cc(O)ccc3CC1C2CC (stereo unspecified)
inactive: [1] 6.8% | [2] 9.5% | [3] 4.4% | [4] -46.6% | [5] 11.3% | [6] 12.7%

Nc1nc(N)c(N)c(N)n1
inactive: [1] 3.05% | [2] 1.8% | [3] 14.6% | [4] -3.05% | [5] -3.05% | [6] 34.2%

CN(C)c1ccc(C(c2c(O)c3ccc(O)cc3oc2=O)c2c(O)c3ccc(O)cc3oc2=O)cc1
inactive: [1] 8.4% | [2] 7.75% | [3] 22.2% | [4] 32.7% | [5] 3.9% | [6] 11.4%

C[P+]1(C)CCCCC1
inactive: [1] 7.15% | [2] 12.8% | [3] 0.35% | [4] -2.7% | [5] -8.85% | [6] -17.1%

Oc1ccccc1C=NC1CCCCC1.Oc1ccccc1C=NC1CCCCC1.[Ni+2]
inactive: [1] 38.6% | [2] -9.25% | [3] 28.6% | [4] -40.8% | [5] -0.1% | [6] -15.4%

CCOP1(=O)C=C(C)C(Cl)=C(C)C1 (stereo unspecified)
inactive: [1] 26.9% | [2] 8.35% | [3] 11% | [4] -14.3% | [5] 3.05% | [6] 20.9%

[N-]=[N+]=NC(=O)Nc1ccccc1F
inactive: [1] -6.4% | [2] -1.1% | [3] -14.6% | [4] -19.3% | [5] -19.6% | [6] 16.1%

COc1ccc2c(c1)C1(C)CCN(CCc3ccccc3)C(C2)C1C (stereo unspecified)
inactive: [1] 24.9% | [2] 15.4% | [3] 20.7% | [4] 0.05% | [5] 6.25% | [6] 24.4%

COC(=S)NP(=O)(NC(=S)OC)NC(=S)OC
inactive: [1] 11.7% | [2] -3.4% | [3] 9.65% | [4] -35% | [5] -1.95% | [6] 8.25%

CC12CCC3C4CCC(=O)C=C4CCC3C1CC1CC(=O)OC12 (stereo unspecified)
inactive: [1] -4.15% | [2] 1% | [3] 0.4% | [4] -7.95% | [5] 11.7% | [6] -2.8%

CN(CCC#N)c1ccc(C=C(C#N)C#N)cc1
inactive: [1] 7.25% | [2] 11.3% | [3] 7.65% | [4] 8.05% | [5] 24.7% | [6] 5.65%

O=C(N/N=C/c1cc(Cl)cc(Cl)c1[O-])c1ccccc1O.O=C(N/N=C/c1cc(Cl)cc(Cl)c1[O-])c1ccccc1O.[Ni+2]
inactive: [1] -8.75% | [2] -15.8% | [3] -14.8% | [4] -41.2% | [5] 6.9% | [6] -17.1%

CC12CC/C(=N/NC(=O)Cc3c[nH]c4ccccc34)C=C1CCC1C2CCC2(C)C(OC(=O)c3ccccc3)CCC12 (stereo unspecified)
inactive: [1] 35.8% | [2] 28.6% | [3] 24.1% | [4] 0.65% | [5] 3.3% | [6] 34.8%

Cc1c2ccncc2c(C)c2c1[nH]c1ccccc12
active: [1] 91.2% | [2] 89.5% | [3] 90.5% | [4] 84.9% | [5] 89.6% | [6] 90.7%

CC(C)CC1N=C(NN=C(CCl)CCl)SP1(=O)NCCCCCCNP1(=O)SC(NN=C(CCl)CCl)=NC1CC(C)C (stereo unspecified)
inactive: [1] 2.95% | [2] 12.1% | [3] 11.4% | [4] -11.7% | [5] 15.9% | [6] 13.8%

O=C1NC(=O)C(O)(C2=C(O)CCC2=O)C(=O)N1
inactive: [1] 12.8% | [2] -0.3% | [3] 4.9% | [4] -25.6% | [5] 13.9% | [6] 10.4%

CCOC(=S)S.[Pb]
inactive: [1] 18.9% | [2] 21.8% | [3] 27.2% | [4] 13.6% | [5] 26.2% | [6] 9.7%

CCOC(OCC)c1ccc2c(c1)OCO2
inactive: [1] 5.65% | [2] -5.75% | [3] 13.2% | [4] 4.7% | [5] -0.05% | [6] 11.8%

CCOP(O)OCC
inactive: [1] 0.6% | [2] 11.4% | [3] -5.25% | [4] 23.9% | [5] -5.2% | [6] -1.35%

COC12CC3(C)C(C4=CC(=O)OC4)CCC3(O)C3CCC4=CC(=O)CCC4(CO1)C32 (stereo unspecified)
inactive: [1] -1.85% | [2] -10.2% | [3] -11.4% | [4] 15.8% | [5] -16.9% | [6] 6.6%

CC(=O)N(C)C(=O)Oc1cccc2ccccc12
inactive: [1] -8.35% | [2] 17.4% | [3] -10.8% | [4] -34.2% | [5] -27.1% | [6] -0.55%

[C-]#[O+].[C-]#[O+].[C-]#[O+].[C-]#[O+].[C-]#[O+].[C-]#[O+].[C-]#[O+].[C-]#[O+].[C-]#[O+].[CH2-]C.[Co].[Co].[Co]
inactive: [1] 25.6% | [2] 9.9% | [3] 19.1% | [4] -2.3% | [5] 24.2% | [6] 33.8%

COc1ccc(C2=CCN(c3ccc(C)cc3)P(=O)(N(CCCl)CCCl)O2)cc1 (stereo unspecified)
inactive: [1] 46.8% | [3] 68.9%
active: [2] 74% | [4] 81.1% | [5] 90.8% | [6] 77.4%

[N-]=[N+]=NC12CC3CC(CC(C3)C1)C2
inactive: [1] -9.7% | [2] -6% | [3] -7.45% | [4] -9.35% | [5] -25.6% | [6] -20.2%

COc1ccc2[nH]cc(/C=C\[N+](=O)[O-])c2c1
inactive: [1] 6% | [2] -10.1% | [3] 32.4% | [4] 2.2% | [5] 7.65% | [6] 13.8%

CCN1C(=O)C(C)C(=O)N(C)C1=O (stereo unspecified)
inactive: [1] -33.6% | [2] 18.7% | [3] 0.9% | [4] -11.4% | [5] 0.1% | [6] 1.8%

CC[As](=O)(O)CCCc1ccccc1
inactive: [1] 5.55% | [2] 32.9% | [3] 14.9% | [4] 3.1% | [5] -0.15% | [6] -2.05%

CC1(C)N=C(N)N=C(N)N1c1ccc(CCC(=O)Nc2ccc(S(=O)(=O)F)cc2)cc1
active: [2] 87.3% | [3] 76.8%
inactive: [1] 27.6% | [4] -28.8% | [5] -0.55% | [6] 54.1%

CO[C@@]12[C@H](COC(N)=O)C3=C(C(=O)C(C)=C(NCCO)C3=O)N1C[C@@H]1N[C@@H]12
inactive: [1] 3.75% | [2] -27.1% | [3] 21.1% | [4] -0.4% | [5] 7.35% | [6] -7.45%

[Se]=[Hf]=[Se]
inactive: [1] 1.35% | [2] -24.7% | [3] -28.7% | [4] -8.6% | [5] -11.8% | [6] -26.6%

CCNP(=O)(OCC)OCC
inactive: [1] 9.9% | [2] -15.6% | [3] 12.2% | [4] 24.4% | [5] 7.6% | [6] 17.9%

From PubChem BioAssay (NCI)
